Experimental data published in PubChem BioAssay.
Results filed as inconclusive are left out. For some of these results: Measured potencies and affinities stand elsewhere. Activity calls are given as the source filed them.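 The calls were made as follows, unless noted: active = thallium flux through the channel raised or lowered by more than 3 SD from vehicle-only wells, actives on both sides; inactive = the rest.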

What was measured:
[1] = polyglutamine-triggered caspase-3 activation inhibitors, cell-based (AID 1583); conditions: polyglutamine-induced caspase-3 activation, cell assay; stronger effect = higher value;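 tested at 10 µM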
[2] = suppressors of polyQ aggregation in yeast, 75Q-TubU reporter (AID 1593); conditions: Yeast 75Q polyglutamine aggregation reporter
[3] = inhibitors of mitochondrial cytochrome c release, biochemical, purified mitochondria (AID 1603); conditions: stronger effect = lower value;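 also: mouse liver mitochondria challenged with calcium chloride; signal normalized to the plate average as 100%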
[4] = inhibitors of polyQ protein aggregation (AID 1604); conditions: polyglutamine-induced protein aggregation inhibition assay; stronger effect = higher value; tested at 2.5 µM
[5] = enhancers of glutamate uptake in motor neurons, MN-1 cell line (AID 1612); conditions: MN-1 motor neuron cells, stronger effect = higher value;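 also: tested at 1 µM final; 0% = mean of DMSO vehicle wells on each plate; positive means more glutamate uptake than control and negative means less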
[6] = suppressors of polyglutamine aggregation in yeast, 75Q-TubH (AID 1616); conditions: S. cerevisiae 75Q-TubH polyglutamine aggregation suppression; stronger effect = higher value
[7] = circadian clock period modulators, cell-based, LOPAC library, luminescence reporter (AID 2774; call rule not given here;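 also: values are relative to mean of DMSO wells on each plate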); conditions: circadian reporter cells, at 7 µM, actives lie on both sides
[8] = hESC survival regulators, cell-based (AID 493140; call rule not given here;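 also: cells exposed to compounds for four days before counting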); conditions: human embryonic stem cell survival screen; stronger effect = higher value
[9] = test system: Hepatitis C virus NS3 helicase; assay: HCV NS3 helicase inhibitors, primary screen, biochemical, fluorescence polarization, LOPAC1280 library (AID 687035; in the data active = inhibition above about 37%); conditions: Purified HCV NS3 helicase, Cy5-dT15 ssDNA binding fluorescence polarization; stronger effect = higher value; concentration not given here
[10] = Cy5 fluorescence quenching or enhancement artefacts, artefact control for HCV NS3 helicase inhibitor project, biochemical, LOPAC1280 (AID 687037; call rule not given here); conditions: Cy5-DNA-NS3h complex fluorescence interference counterscreen
[11] = phospholipid biosynthesis inhibitors in animal cells, primary screen, cell-based, LOPAC library, screen 4 (AID 1347384; call rule not given here); conditions: phospholipid biosynthesis inhibition screen, at 10 µM
F380Y/beta1 = assay: modulators of BK channel variants, profiling panel, selectivity assay, cell-based, U2OS BacMam, thallium flux, beta subunits (AID 1259406); conditions: at 30 µM;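 also: initial slope of Thallos dye fluorescence rise after thallium is added; log ratio against the mean of 0.3% DMSO vehicle wells on the same plate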
F380Y/beta4 = assay: as above; conditions: at 30 µM
R275C/beta4 = assay: as above; conditions: at 30 µM
R275C/Slo1WT/beta2 = assay: as above; conditions: at 30 µM
[12] = growth inhibition of DIPG glioma cells, dose response, cell-based, JHH-DIPG-1, MIPE4.0, CellTiter-Glo, qHTS (AID 1347062; cut-off not given, nearly all actives have AC50 up to about 27 µM;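 as to AC50: cells exposed to compound for two days before readout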); conditions: JHH-DIPG-1 viability, CellTiter-Glo ATP luminescence
[13] = test system: Neuropilin-2 / VEGF-C interaction (human); assay: inhibitors of NRP2–VEGF-C binding, biochemical, microplate binding format, z-score (AID 743281; call rule not given here); conditions: microplate NRP2/VEGF-C binding assay; stronger effect = lower value
[14] = rescue of polyQ-huntingtin neuronal dysfunction in worms, whole organism, C. elegans mechanosensory neurons, N-terminal huntingtin (AID 1599); conditions: touch response, stronger effect = higher value
[15] = test system: Aerobactin synthetase IucA (Klebsiella pneumoniae); assay: IucA aerobactin synthetase inhibitors, biochemical, Tocris library, absorbance (AID 1345561; call rule not given here;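 also: 100% = enzyme without compound and 0% = no enzyme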); conditions: purified IucA enzyme assay, absorbance (OD) read-out; stronger effect = lower value;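 tested at 8 µM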
[16] = modifiers of HSF1 nuclear foci, imaging, Selleck Cancer Library (AID 1347162; in the data active = plate-normalised HSF1 focus index below about 0.46); conditions: human cells, at 10 µM; SSMD: measured here: HSF1 foci SSMD mean; cell count: measured here: cell number; plate-normalised HSF1 focus index: stronger effect = lower value

Work on `CNCCC=C1c2ccccc2CCc2ccccc21` yielded an inhibition [1] of 16.9%, a score [2] of 1.22 and a cytochrome c release ratio [3] of 0.98. The inhibition of aggregation [4] was 72.7%, the glutamate uptake change [5] was 13.8% and the aggregation suppression score [6] was 1.32. The period change [7] was 0.025 h (inactive), the survival [8] was 3.42 (inactive) and the inhibition [9] was -5% (inactive). The fluorescence ratio (interference) [10] was 1 (inactive), the outcome [11] was “inactive” and the log fold change Tl+ flux (F380Y/beta1) was 0.0784 (inactive). For the same molecule, the log fold change Tl+ flux (F380Y/beta4) was 0.255 (active), the log fold change Tl+ flux (R275C/beta4) was 0.121 (inactive) and the log fold change Tl+ flux (R275C/Slo1WT/beta2) was -0.0571 (inactive).

With `CC(=O)O[C@]1(C(C)=O)CC[C@H]2[C@@H]3C[C@H](C)C4=CC(=O)CC[C@]4(C)[C@H]3CC[C@@]21C` the outcome [12] was “inactive”, the log fold change Tl+ flux (F380Y/beta1) was 0.0192 (inactive) and the log fold change Tl+ flux (F380Y/beta4) was -0.000109 (inactive). For the same molecule, the log fold change Tl+ flux (R275C/beta4) was 0.0252 (inactive) and the log fold change Tl+ flux (R275C/Slo1WT/beta2) was 0.0102 (inactive).

For `C#C[C@]1(OC(C)=O)CC[C@H]2[C@@H]3CCC4=CC(=O)CC[C@@H]4[C@H]3CC[C@@]21C`, the log fold change Tl+ flux (F380Y/beta1) was 0.0384 (inactive), the log fold change Tl+ flux (F380Y/beta4) was -0.176 (active) and the log fold change Tl+ flux (R275C/beta4) was -0.14 (active). The log fold change Tl+ flux (R275C/Slo1WT/beta2) was -0.0421 (inactive).

In the case of `OC[C@H]1O[C@@H](Oc2cc(O)cc(/C=C/c3ccc(O)cc3)c2)[C@H](O)[C@@H](O)[C@@H]1O`, the z-score [13] is reported as 0.265 (inactive), the outcome [12] is reported as “inactive” and the log fold change Tl+ flux (F380Y/beta1) is reported as -0.0141 (inactive). The log fold change Tl+ flux (F380Y/beta4) was -0.0711 (inactive), the log fold change Tl+ flux (R275C/beta4) was 0.00405 (inactive) and the log fold change Tl+ flux (R275C/Slo1WT/beta2) was 0.104 (active).

For `CCCCC(=O)O[C@H]1CC[C@H]2[C@@H]3CCc4cc(O)ccc4[C@H]3CC[C@]12C`, the log fold change Tl+ flux (F380Y/beta1) was -0.0484 (inactive), the log fold change Tl+ flux (F380Y/beta4) was 0.00293 (inactive) and the log fold change Tl+ flux (R275C/beta4) was -0.0402 (inactive). The log fold change Tl+ flux (R275C/Slo1WT/beta2) was 0.00597 (inactive).

In the case of `CCCc1nc(C(C)(C)O)c(C(=O)OCc2oc(=O)oc2C)n1Cc1ccc(-c2ccccc2-c2nn[nH]n2)cc1`, the outcome [13] is reported as “inactive”.

In the case of `C[C@H](CCC(=O)O)[C@H]1CC[C@H]2[C@@H]3[C@@H](O)C[C@@H]4C[C@H](O)CC[C@]4(C)[C@H]3CC[C@]12C`, the survival [8] is reported as 4.92 (inactive), the AC50 [12] is reported as 20.9 µM (active) and the log fold change Tl+ flux (F380Y/beta1) is reported as 0.0488 (inactive). The log fold change Tl+ flux (F380Y/beta4) was 0.0547 (inactive), the log fold change Tl+ flux (R275C/beta4) was -0.0188 (inactive) and the log fold change Tl+ flux (R275C/Slo1WT/beta2) was -0.0131 (inactive).

With `CC(=O)N=c1sc(S(N)(=O)=O)nn1C` the inhibition [1] was 0.15%, the score [2] was 0.84 and the rescue above control [14] was -0.14. For the same molecule, the cytochrome c release ratio [3] was 0.55, the inhibition of aggregation [4] was 49.4% and the glutamate uptake change [5] was -1.05%. The aggregation suppression score [6] was 1.33, the survival [8] was 5.08 (inactive) and the log fold change Tl+ flux (F380Y/beta1) was -0.0785 (inactive). For the same molecule, the log fold change Tl+ flux (F380Y/beta4) was 0.0268 (inactive), the log fold change Tl+ flux (R275C/beta4) was -0.0118 (inactive) and the log fold change Tl+ flux (R275C/Slo1WT/beta2) was -0.0121 (inactive).

`Cc1ccc(N(CC2=NCCN2)c2cccc(O)c2)cc1` gave an inhibition [1] of 0.92%, a score [2] of 1.23 and a rescue above control [14] of -6.1. The cytochrome c release ratio [3] was 0.77, the inhibition of aggregation [4] was 56.3% and the glutamate uptake change [5] was -12.3%. For the same molecule, the aggregation suppression score [6] was 1.42, the period change [7] was -0.015 h (inactive) and the survival [8] was 15.2 (inactive). For the same molecule, the inhibition [9] was -6% (inactive), the fluorescence ratio (interference) [10] was 0.9 (inactive) and the outcome [12] was “inactive”. For the same molecule, the outcome [11] was “inactive”.

With `CC1(C)SC2C(NC(=O)COc3ccccc3)C(=O)N2C1C(=O)O` (configuration not stated) the log fold change Tl+ flux (F380Y/beta1) was 0.027 (inactive), the log fold change Tl+ flux (F380Y/beta4) was -0.00549 (inactive) and the log fold change Tl+ flux (R275C/beta4) was 0.0174 (inactive). For the same molecule, the log fold change Tl+ flux (R275C/Slo1WT/beta2) was 0.0607 (inactive).

For `CC[C@H](C)C(=O)O[C@H]1CCC=C2C=C[C@H](C)[C@H](CC[C@@H]3C[C@@H](O)CC(=O)O3)[C@H]21`, the period change [7] was 0.035 h (inactive), the inhibition [9] was -1% (inactive) and the fluorescence ratio (interference) [10] was 0.9 (inactive). For the same molecule, the z-score [13] was -1.1 (inactive), the remaining activity [15] was 123% (inactive) and the outcome [11] was “inactive”.

For `Nc1ccn([C@@H]2O[C@H](CO)[C@@H](O)C2O)c(=O)n1` (some centres not stated), the z-score [13] was 0.042 (inactive), the outcome [12] was “inactive” and the SSMD [16] was -7.27. The cell count [16] was 7440, the plate-normalised HSF1 focus index [16] was 0.739 (inactive) and the outcome [11] was “inactive”.

For `C#C[C@]1(O)CC[C@H]2[C@@H]3CCC4=CC(=O)CC[C@@H]4[C@H]3CC[C@@]21C`, the survival [8] was 14.7 (inactive), the log fold change Tl+ flux (F380Y/beta1) was 0.0886 (inactive) and the log fold change Tl+ flux (F380Y/beta4) was 0.0669 (inactive). For the same molecule, the log fold change Tl+ flux (R275C/beta4) was -0.0715 (inactive) and the log fold change Tl+ flux (R275C/Slo1WT/beta2) was -0.0385 (inactive).

For `C=CC1=C(C(=O)O)N2C(=O)[C@@H](NC(=O)/C(=N\O)c3csc(N)n3)[C@H]2SC1` (stereo in doubt), the outcome [13] was “inactive” and the outcome [12] was “inactive”.

In the case of `CC(=O)OCC(=O)[C@@]1(O)CC[C@H]2[C@@H]3CCC4=CC(=O)CC[C@]4(C)[C@H]3[C@@H](O)C[C@@]21C`, the log fold change Tl+ flux (F380Y/beta1) is reported as -0.0206 (inactive), the log fold change Tl+ flux (F380Y/beta4) is reported as 0.0297 (inactive) and the log fold change Tl+ flux (R275C/beta4) is reported as -0.0187 (inactive). For the same molecule, the log fold change Tl+ flux (R275C/Slo1WT/beta2) was -0.0133 (inactive).

For `CN=C(N)NCCC[C@H](N)C(=O)O`, the period change [7] was -0.035 h (inactive), the inhibition [9] was 0% (inactive) and the fluorescence ratio (interference) [10] was 1 (inactive). The z-score [13] was -0.991 (inactive) and the outcome [11] was “inactive”.

With `C[C@]12CC[C@@H]3c4ccc(O)cc4CC[C@H]3[C@@H]1CC[C@@H]2O` the period change [7] was 0.19 h (inactive), the survival [8] was 11.2 (inactive) and the inhibition [9] was -3% (inactive). The fluorescence ratio (interference) [10] was 1 (inactive), the SSMD [16] was 2.53 and the cell count [16] was 7010. The plate-normalised HSF1 focus index [16] was 1.15 (inactive) and the outcome [11] was “inactive”.

Work on `CC(CCc1ccccc1)NCC(O)c1ccc(O)c(C(N)=O)c1` (configuration not stated) yielded an inhibition [1] of 1.38%, a score [2] of 1.61 and a rescue above control [14] of 19.4. It also gave a cytochrome c release ratio [3] of 0.72, an inhibition of aggregation [4] of 83.1% and a glutamate uptake change [5] of -2.28%. The aggregation suppression score [6] was 1.14, the period change [7] was -0.45 h (inactive) and the survival [8] was 19.1 (inactive). The inhibition [9] was -4% (inactive), the fluorescence ratio (interference) [10] was 1 (inactive) and the outcome [11] was “inactive”. For the same molecule, the log fold change Tl+ flux (F380Y/beta1) was 0.0226 (inactive), the log fold change Tl+ flux (F380Y/beta4) was 0.0997 (inactive) and the log fold change Tl+ flux (R275C/beta4) was 0.0314 (inactive). The log fold change Tl+ flux (R275C/Slo1WT/beta2) was -0.0367 (inactive).

For `CN1CCN(CC/C=C2/c3ccccc3Sc3ccc(S(=O)(=O)N(C)C)cc32)CC1`, the period change [7] was 0.09 h (inactive).

For `CC(=O)OCC(=O)[C@@]1(O)CC[C@H]2[C@@H]3C[C@H](C)C4=CC(=O)C=C[C@]4(C)[C@H]3[C@@H](O)C[C@@]21C`, the log fold change Tl+ flux (F380Y/beta1) was 0.0602 (inactive), the log fold change Tl+ flux (F380Y/beta4) was 0.0393 (inactive) and the log fold change Tl+ flux (R275C/beta4) was 0.0801 (inactive). For the same molecule, the log fold change Tl+ flux (R275C/Slo1WT/beta2) was 0.0333 (inactive).
